The campaign covered roughly 2,300 compounds. About 330 (14%) showed activity. The list is a sample of the results. A number with no mark means an inactive call.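 The calls were made as follows: active = median modified Z-score above 1.96; inactive = 1.96 or below.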

In this test the test system is HepG2 Srxn1-GFP reporter cells (+30 nM CDDO-Me). As to the kind of experiment: Srxn1-GFP intensity median modified Z-score relative to plate median; higher = stronger NRF2 / oxidative stress reporter activation, active = hit call of the paper. The note with it: 10 µM; exposure time: 24h. The gist of the method: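 Per-cell cytoplasmic GFP was measured on confocal images of formaldehyde-fixed, Hoechst-stained HepG2 Srxn1-GFP BAC reporter cells, excluding images with fewer than 100 cells. Before this, the cells (20,000 per well, 96-well plates) were co-exposed for 24 h to compound at 10 μM and an NRF2 activator at 30 nM with ≤0.1% DMSO, in three replicate plates. Each value is the median over replicates of the per-plate modified Z-score of GFP intensity. That score was scaled with 1.4826 × median absolute deviation.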
In the case of `CCNC1(c2cccs2)CCCCC1=O` (stereo not drawn) [euspeclibcmpd629], the “Srxn1-GFP intensity median modified Z-score” value was -0.153. The same measure for `O=C1NC(=O)C(=O)C(=O)N1` [euspeclibcmpd1767]: 0.258; for `NC(=O)C[S@@+]([O-])C(c1ccccc1)c1ccccc1` [euspeclibcmpd2097]: 0.795. As to `O=c1[nH]c(=O)n(Cl)c(=O)n1Cl` [euspeclibcmpd2375], the “Srxn1-GFP intensity median modified Z-score” value was 0.319. In the case of `c1cncc(C2CCCCN2)c1` (stereo not drawn) [euspeclibcmpd1406] it was 0.116; in that of `COc1ccc2c(c1)[C@]13CCCC[C@@H]1[C@H](C2)N(C)CC3` [euspeclibcmpd87], 0.145; in that of `CC1(C)C(=O)C2O[C@@H]2[C@@]2(C)C1C[C@@H](O)[C@]1(C)C2CC[C@@]2(C)[C@H](c3ccoc3)OC(=O)C3OC321` (stereo partly drawn) [euspeclibcmpd1634], 0.977. The same measure for `COC(=O)C1CC(OC(C)=O)C(=O)C2C1(C)CCC1C(=O)OC(c3ccoc3)CC12C` (stereo not drawn) [euspeclibcmpd1949]: -0.455; for `CC1(C)C2CC(=O)[C@]3(C)C(CC[C@@]4(C)[C@H](c5ccoc5)OC(=O)C5OC543)[C@@]2(C)[C@@H](O)C[C@H]1O` (stereo partly drawn) [euspeclibcmpd1573]: -0.392. The same measure for `CC(=O)OC1CC(OC(C)=O)C2(C)C(CC(OC(C)=O)C3(C)C2CCC2(C)C(c4ccoc4)C(=O)C4OC423)C1(C)C` (stereo not drawn) [euspeclibcmpd1943]: 1.55; for `CC1(C)C(=O)C=C[C@@]2(C)C1C[C@@H](O)[C@]1(C)C2CC[C@@]2(C)[C@H](c3ccoc3)OC(=O)C3O[C@]321` (stereo partly drawn) [euspeclibcmpd1629]: 32.4 (active). For `CC(=O)O[C@@H]1CC2C(C)(C)C(=O)C=C[C@]2(C)C2CC[C@]3(C)C(=CC(=O)O[C@H]3c3ccoc3)[C@@]21C` (stereo partly drawn) [euspeclibcmpd1551], the “Srxn1-GFP intensity median modified Z-score” value is 38.8 (active). The same measure for `CC(CC(C(N)=O)(c1ccccc1)c1ccccc1)N(C)C` (stereo not drawn) [euspeclibcmpd819]: -0.42; for `C[N+]12CC[C@@]34c5ccccc5N5C(=O)CC6OCC=C(C1)[C@H](CC32)[C@@H]6C54` (stereo partly drawn) [euspeclibcmpd1705]: -0.091; for `COc1cc2c(cc1O)CCNC2C` (stereo not drawn) [euspeclibcmpd1467]: -0.387.

On to `CCOP(=S)(OCC)Oc1ccc2c(C)c(Cl)c(=O)oc2c1` [euspeclibcmpd1023], for which the “Srxn1-GFP intensity median modified Z-score” value is 1.02.

For the compound `C[C@H]1O[C@H](O[C@H]2[C@H](O)[C@@H](O)[C@@H](O)[C@H](O)[C@@H]2O)[C@@H](N)C[C@@H]1N=C(N)C(=O)O` [euspeclibcmpd1430], the “Srxn1-GFP intensity median modified Z-score” value is -0.17. The same measure for `NCCc1cc(O)c(O)cc1O` [euspeclibcmpd220]: -0.288; for `CC[C@H]1C[N@]2CCC1C[C@@H]2[C@@H](O)c1ccnc2ccc(OC)cc12` [euspeclibcmpd2090]: 0.772.

As to `C[C@]12CCC3[C@@H](CC[C@@]45OC4C(=O)C(C#N)C[C@]35C)[C@H]1CC[C@@H]2O` (stereo partly drawn) [euspeclibcmpd687], the “Srxn1-GFP intensity median modified Z-score” value is -0.339.

Take `CCC(C)[C@H]1O[C@]2(C=C[C@@H]1C)C[C@@H]1C[C@@H](C/C=C(\C)[C@@H](OC3C[C@H](OC)C(O[C@H]4C[C@H](OC)[C@@H](O)[C@H](C)O4)[C@H](C)O3)[C@@H](C)/C=C/C=C3\CO[C@@H]4[C@H](O)C(C)=CC(C(=O)O1)[C@]34O)O2` (stereo partly drawn) [euspeclibcmpd1285]: the “Srxn1-GFP intensity median modified Z-score” value was 16.3 (active). The same measure for `CC(C)(O)C(Cl)(Cl)Cl` [euspeclibcmpd1104]: -0.138; for `C=C[C@H]1C[N@]2CC[C@H]1C[C@@H]2[C@@H](OC(=O)OCC)c1ccnc2ccc(OC)cc12` [euspeclibcmpd1022]: -0.0707. In the case of `CC=C(C)C(=O)O[C@H]1CC[C@@]2(C)[C@@H]3CC[C@H]4[C@]5(O)C[C@H](O)[C@@]6(O)[C@@H](CN7C[C@@H](C)CC[C@H]7[C@@]6(C)O)[C@]5(O)C[C@@]42O[C@]13O` [euspeclibcmpd1469] it was 0.0522; in that of `Nc1[nH]c(=O)n2c1C2` [euspeclibcmpd933], 0.164.

As for `CS(=N)(=O)CCC(N)C(=O)O` (stereo not drawn) [euspeclibcmpd1752], the “Srxn1-GFP intensity median modified Z-score” value was -0.455. Consider `C[C@H]1O[C@@H](O[C@H]2[C@@H](O)C[C@H](O[C@H]3[C@@H](O)C[C@H](O[C@H]4CC[C@]5(C)C6CC[C@]7(C)C(c8coc(O)c8)CC[C@]7(O)C6CC[C@@H]5C4)O[C@@H]3C)O[C@@H]2C)C[C@H](O)[C@@H]1O` (stereo partly drawn) [euspeclibcmpd95], for which the “Srxn1-GFP intensity median modified Z-score” value is -1.81. In the case of `C[C@H]1O[C@@H](O[C@H]2[C@@H](O)C[C@H](O[C@H]3[C@@H](O)C[C@H](O[C@H]4CC[C@]5(C)C6C[C@@H](O)[C@]7(C)C(c8coc(O)c8)CC[C@]7(O)C6CC[C@@H]5C4)O[C@@H]3C)O[C@@H]2C)C[C@H](O)[C@@H]1O` (stereo partly drawn) [euspeclibcmpd96] it was -1.88; in that of `C[C@@]12C(c3coc(O)c3)CC[C@]1(O)C1CC[C@@H]3C[C@@H](O)CC[C@]3(C)C1C[C@H]2O` (stereo partly drawn) [euspeclibcmpd2259], -0.638. In the case of `CC1OC(OC2C=C3CCC4C(CCC5(C)C(c6ccc(=O)oc6)CCC45O)C3(C)CC2)C(O)C(O)C1O` (stereo not drawn) [euspeclibcmpd1931], the “Srxn1-GFP intensity median modified Z-score” value is 2.81 (active).

Turning to `C[C@@H]1O[C@@H](O[C@H]2CC[C@]3(C=O)C4CC[C@]5(C)C(c6coc(O)c6)CC[C@]5(O)C4CC[C@]3(O)C2)[C@H](O)[C@H](O)[C@H]1O` (stereo partly drawn) [euspeclibcmpd1374], the “Srxn1-GFP intensity median modified Z-score” value was 7.48 (active).

In the case of `C[C@@H]1O[C@@H](O[C@H]2C[C@@H](O)[C@]3(CO)C4C(CC[C@]3(O)C2)[C@@]2(O)CCC(c3coc(O)c3)[C@@]2(C)C[C@H]4O)[C@H](O)[C@H](O)[C@H]1O` (stereo partly drawn) [euspeclibcmpd1207], the “Srxn1-GFP intensity median modified Z-score” value is -1.16. In the case of `CC1OC(OC2C(O)CC(OC3C(O)CC(OC4CCC5(C)C(CCC6C5CCC5(C)C(c7coc(O)c7)C(O)CC65O)C4)OC3C)OC2C)CC(O)C1O` (stereo not drawn) [euspeclibcmpd1936] it was 2.78 (active); in that of `CO[C@H]1[C@H](O)[C@@H](O[C@H]2CC[C@]3(C=O)C4CC[C@]5(C)C(c6coc(O)c6)CC[C@]5(O)C4CC[C@@H]3C2)O[C@@H](C)[C@@H]1O` (stereo partly drawn) [euspeclibcmpd2165], 3.39 (active). In the case of `CNNC` [euspeclibcmpd2278] it was -0.486; in that of `O=C(O)CCC1NCC2CC1CN1CCCCC21` (stereo not drawn) [euspeclibcmpd2022], -0.148. In the case of `O=C1CCCC2C3C[C@H](CN12)[C@@H]1CCCCN1C3` (stereo partly drawn) [euspeclibcmpd1695] it was -0.101; in that of `CCC(=O)O[C@H]1CCC2C3CC=C4CC(=O)CC[C@]4(C)C3CC[C@@]21C` (stereo partly drawn) [euspeclibcmpd7], 0.269.

The values above are taken from the supplement of paper PMC10498489.
